# Paper PMC10726135, “HNF4α isoforms regulate the circadian balance between carbohydrate and lipid metabolism in the liver”
# Whole data set: some 18,000 sequences, median “log2 normalized intensity” near 0.39, cut for the highest 2% near 6.6. This excerpt belongs to a sample that is enriched for the highest values.
# Target: T1, HNF4alpha2 (COS-7 nuclear extract) (Homo sapiens, UniProt P41235 1-474)
# T1 sequence: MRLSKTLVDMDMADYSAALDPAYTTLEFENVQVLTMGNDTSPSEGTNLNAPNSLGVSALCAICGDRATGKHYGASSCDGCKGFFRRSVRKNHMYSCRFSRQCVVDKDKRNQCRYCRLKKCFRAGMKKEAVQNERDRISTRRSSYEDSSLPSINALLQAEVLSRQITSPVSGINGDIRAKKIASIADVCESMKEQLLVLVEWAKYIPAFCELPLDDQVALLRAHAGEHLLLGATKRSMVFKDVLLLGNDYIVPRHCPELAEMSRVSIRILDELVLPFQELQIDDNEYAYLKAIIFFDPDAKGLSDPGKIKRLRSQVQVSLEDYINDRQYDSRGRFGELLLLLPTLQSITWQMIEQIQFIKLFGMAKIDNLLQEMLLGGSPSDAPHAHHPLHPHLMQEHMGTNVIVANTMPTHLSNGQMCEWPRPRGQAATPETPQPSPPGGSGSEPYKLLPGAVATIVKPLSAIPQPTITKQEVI
# Assay: protein-binding microarray; COS-7 nuclear extract on double-stranded Agilent 4x180k PBM; binding buffer, salt, pH and temperature not given in the material; high values mean tight binding
# Conditions: chain copies: 2; label: 3' end of strand 1 on the slide; dsDNA, one strand shown
# Outline: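 Nuclear extracts of COS-7 cells transiently transfected with a human HNF4α isoform were applied to a custom Agilent SurePrint G3 4x180k array bearing ~44,000 double-stranded ~60-nt test sequences, each in quadruplicate. The bound protein was imaged on an Agilent G2565CA scanner at 2-µm resolution. Binding signal is the normalized, background-corrected gProcessedSignal from Agilent software.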
row,Sequence,binding signal [log2 normalized intensity]
1,CACCACTAGGAAACTGACCTTTGCTCATGAGCCTAGGGAGATTAGAGTATCGGTCGA,6.73
2,GGGCGTGTGTTAGACTTTGGACCTGGCCTGGCCTAGGGAGATTAGAGTATCGGTCGA,7.25
3,AAGGTTGGTTTTTGGAGACAGGAGTAGTCAGCCTAGGGAGATTAGAGTATCGGTCGA,1.3
4,TTGAGTTTGCTCTGCTACTAACTGCATGACGCCTAGGGAGATTAGAGTATCGGTCGA,-0.452
5,TTCCCTTGTTTACCTTGGTGTTTCTTTGATGCCTAGGGAGATTAGAGTATCGGTCGA,1.68
6,TTTAAAAACTTATCTTGTGACCTTTGACTCGCCTAGGGAGATTAGAGTATCGGTCGA,8.33
7,TCATGTTCAATATACAGTTGGTATTTAGTAGCCTAGGGAGATTAGAGTATCGGTCGA,1.83
8,ACTTTGGACTTGGGACTTTCGAGTTAATGCGCCTAGGGAGATTAGAGTATCGGTCGA,4.12
9,GGTGGGCTGCTCCCAGTGCCCTTTGAACTCGCCTAGGGAGATTAGAGTATCGGTCGA,8.32
10,GTAAACACAGACTTTGGAATCACAATGATAGCCTAGGGAGATTAGAGTATCGGTCGA,1.97
11,TCCCTTTGATATTTATCAAGATGAACTTTGGCCTAGGGAGATTAGAGTATCGGTCGA,4.93
12,ATTCCCTTTCTCCTCCCCTCCCCTCCCCCCGCCTAGGGAGATTAGAGTATCGGTCGA,6.91
13,ATCTCCCAGTTCTTTTGACCTTTGCCTCATGCCTAGGGAGATTAGAGTATCGGTCGA,7.95
14,CACTATCACCAGGATGGGCCATGACCTTTAGCCTAGGGAGATTAGAGTATCGGTCGA,4.48
15,TGAGATAGGTACTATTATTAGAGTCCCTTTGCCTAGGGAGATTAGAGTATCGGTCGA,1.01
16,GTTCTGTACTTTGGAACCTGAAAGAGCAACGCCTAGGGAGATTAGAGTATCGGTCGA,3.87
17,CCTGTCCAAAGGTCATCTGTCACTCTAGATGCCTAGGGAGATTAGAGTATCGGTCGA,5.47
18,TGTACAGGACCATGTTCTCCTAAAGTGACTGCCTAGGGAGATTAGAGTATCGGTCGA,-0.786
19,GACCTTTGACCTTTATACCTGTACGTTACTGCCTAGGGAGATTAGAGTATCGGTCGA,7.39
20,AAGGAGCTTGGGAAGACAGATGTGATATTCGCCTAGGGAGATTAGAGTATCGGTCGA,-0.781

row,Sequence,binding signal [log2 normalized intensity]
1,CTGGCATCTGGTCAGGGGTCAAGAAGCTCTGCCTAGGGAGATTAGAGTATCGGTCGA,2.21
2,ACAAAAACTGTTTCTATGTGACCTTCACCCGCCTAGGGAGATTAGAGTATCGGTCGA,5.26
3,TGAGTAGTGTACGTTGTACCCCACAGGTATGCCTAGGGAGATTAGAGTATCGGTCGA,2.94
4,ACTTTGACCTTGTTTTCAATGACTACCTGTGCCTAGGGAGATTAGAGTATCGGTCGA,1.84
5,ATTGGAAGCTCTTTCCCTCCACCAAGTTTCGCCTAGGGAGATTAGAGTATCGGTCGA,0.191
6,TAAGAGCTATCAATGACCCATGTTTGCCCTGCCTAGGGAGATTAGAGTATCGGTCGA,3
7,GGTGTTAAAATAACGACCTTTGGGCTAAAAGCCTAGGGAGATTAGAGTATCGGTCGA,3.81
8,CCTCTGCATTTGCTCCCTGACTTGGTTTACGCCTAGGGAGATTAGAGTATCGGTCGA,1.67
9,ACCTTGTGCAGTATCCCAGGGACTTACTCAGCCTAGGGAGATTAGAGTATCGGTCGA,-0.811
10,TTGGACTTTGGTCATCCTTTACTTTCCCAAGCCTAGGGAGATTAGAGTATCGGTCGA,5.18
11,GTGGACTTTGCCTGCCCATCCCGTGGACTCGCCTAGGGAGATTAGAGTATCGGTCGA,3.88
12,CACTCTGGTGCCCTCTGAGTGTTTGACCTTGCCTAGGGAGATTAGAGTATCGGTCGA,5.15
13,TAGGAGACTGTCTTAGGAAAGAACAGGTCAGCCTAGGGAGATTAGAGTATCGGTCGA,1.14
14,AGCGGCCTTCCCCTTTTTCTGTAAAGCTTTGCCTAGGGAGATTAGAGTATCGGTCGA,1.21
15,CCAGGGACTTTGAACACTTCTTTGTTACTTGCCTAGGGAGATTAGAGTATCGGTCGA,2.44
16,TTTGAAGCAAAGCCTTTGAGCAGATGGAAGGCCTAGGGAGATTAGAGTATCGGTCGA,0.0298
17,CATGCAATCACACTAATCTGTCAGAAAACCGCCTAGGGAGATTAGAGTATCGGTCGA,-0.731
18,CATTGACTTTGCCTTTTGGCTAAAGTCCAAGCCTAGGGAGATTAGAGTATCGGTCGA,4.16
19,GCAGAATCAAAGGTCAAAATATCTGATCGAGCCTAGGGAGATTAGAGTATCGGTCGA,3.32
20,GAAGATCGCAGACTTTGGACTCTGCAAGGAGCCTAGGGAGATTAGAGTATCGGTCGA,5.8

row,Sequence,binding signal [log2 normalized intensity]
1,TTCCTGCATTAACATCAACATGGACTTTGAGCCTAGGGAGATTAGAGTATCGGTCGA,8.62
2,CTTGGCTGTGCTGCCCTTTGCCCTTTGGGAGCCTAGGGAGATTAGAGTATCGGTCGA,7.11
3,TTGAAGTGACTAAATGAGAAGAAATGATGGGCCTAGGGAGATTAGAGTATCGGTCGA,1.69
4,TTTGAAGTTTAGAGATGCCTATAGGGTCTTGCCTAGGGAGATTAGAGTATCGGTCGA,0.736
5,CGCTCCCCTCCCCCACCCGCGGTCCGTCCCGCCTAGGGAGATTAGAGTATCGGTCGA,5.86
6,TGAGGCCCCAGTGTCAATTCTCATTCATCCGCCTAGGGAGATTAGAGTATCGGTCGA,-0.225
7,AGCTGACGCCCCACCCCCTCCACCCCTGCCGCCTAGGGAGATTAGAGTATCGGTCGA,6.82
8,AGCAAACACAAACTATGACCTTTGAAACTTGCCTAGGGAGATTAGAGTATCGGTCGA,7.13
9,AGCAATGTTTCTTGTCCAGGGACTTTGAACGCCTAGGGAGATTAGAGTATCGGTCGA,5.74
10,CTACTACTTGACCTTTGAAACATATCCAGAGCCTAGGGAGATTAGAGTATCGGTCGA,5.48
11,CACAGCTGGACTTTGGCTGCAAAATTTGAAGCCTAGGGAGATTAGAGTATCGGTCGA,3.04
12,ATGGTTTGACCCTGCGATAAGTAGATACCAGCCTAGGGAGATTAGAGTATCGGTCGA,0.964
13,GGCTTGATCCCTGAACTTTGCTCCCACCCTGCCTAGGGAGATTAGAGTATCGGTCGA,5.57
14,TATGCCCCCCCACCCCACACACACACAGCAGCCTAGGGAGATTAGAGTATCGGTCGA,6.17
15,CAGAGCTGTCGTCCCAGGGCAAAGGTCACCGCCTAGGGAGATTAGAGTATCGGTCGA,7.59
16,CAAAGTTCAAGGTCCAGCCTACCCACCCACGCCTAGGGAGATTAGAGTATCGGTCGA,4.66
17,GCTAGTAAGGAGCTGAGTCATAGTGGACTTGCCTAGGGAGATTAGAGTATCGGTCGA,3.44
18,CTAGGAGAGTCCGGGGCAAACAAGGGCAACGCCTAGGGAGATTAGAGTATCGGTCGA,-0.823
19,ATTCTCACCACTAGGAAACTGACCTTTGCTGCCTAGGGAGATTAGAGTATCGGTCGA,5.16
